# Test results published in PubChem BioAssay (EPA / NIEHS).
# Where “and” joins values, the source holds several entries; their conditions need not be identical. Equal entries are not always repeated. Inconclusive results are not listed. A structure can be active in one record and inactive in another. Calls of active or inactive are those of the source. The calls were made as follows: active = hit-call score of the fitted dose curve at least 0.9, where 1 is the maximum; inconclusive = response in the unintended direction; inactive = score below 0.9.
# Legend:
# [1] = target: human Protein Tyrosine Phosphatase Non-receptor Type 4 (PTPN4), PTPN4 (gene 5775) (UniProt P29074); assay: NVS_ENZ_hPTPN4: NovaScreen (NVS) Enzymatic Assay for human Protein Tyrosine Phosphatase Non-receptor Type 4 (PTPN4) (AID 2283208)
# Procedure, shortened: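 Screened in duplicate at 25 uM, with hits then titrated to a top concentration of 50 uM. Recombinant Sf9-derived PTPN4 turnover was read by fluorescence with electrophoretic separation, 1.33 h after compound addition. DMSO served as baseline.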
# [2] = target: human Protein Tyrosine Phosphatase Non-receptor Type 9 (PTPN9), PTPN9 (gene 5780) (UniProt P43378); assay: NVS_ENZ_hPTPN9: NovaScreen (NVS) Enzymatic Assay for human Protein Tyrosine Phosphatase Non-receptor Type 9 (PTPN9) (AID 2283209)
# Procedure, shortened: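 Sf9-expressed enzyme in a cell-free assay, fluorescence read 1.33 h after dosing with mobility-shift separation of substrate and product. Tested at 25 uM in duplicate, then up to 50 uM; signal loss versus DMSO.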
# [3] = target: human Protein Tyrosine Phosphatase Receptor Type M (PTPRM), PTPRM (gene 5797) (UniProt P28827); assay: NVS_ENZ_hPTPRM: NovaScreen (NVS) Enzymatic Assay for human Protein Tyrosine Phosphatase Receptor Type M (PTPRM) (AID 2283215)
# Protocol: NVS_ENZ_hPTPRM is a biochemical, single-readout assay that uses extracted gene-proteins in a cell-free assay. Measurements were taken 1.33 hours after chemical dosing in a 384-well plate.NVS_ENZ_hPTPRM is one of one assay component(s) measured or calculated from the NVS_ENZ_hPTPRM assay. It is designed to make measurements of enzyme activity, a form of enzyme reporter, as detected with fluorescence intensity signals by Fluorescence and electrophoretic mobility shift technology.Data from the assay component NVS_ENZ_hPTPRM was analyzed into 1 assay endpoint. This assay endpoint, NVS_ENZ_hPTPRM, was analyzed in the positive analysis fitting direction relative to DMSO as the negative control and baseline of activity. Using a type of enzyme reporter, loss-of-signal activity can be used to understand changes in the enzymatic activity as they relate to the gene PTPRM. Furthermore, this assay endpoint can be referred to as a primary readout, because this assay has produced multiple assay endpoints where this one serves a enzymatic activity function. To generalize the intended target to other relatable targets, this assay endpoint is annotated to the phosphatase intended target family, where the subfamily is receptor tyrosine phosphatase.
# Binding assays used specific radioligands (tritiated, iodinated) with non-radioactive competitive displacement ligands in agonist or antagonist protocols (as indicated) and various reference compounds and inhibitors to titrate specific binding to receptors and transporters. Most enzyme assays (CYPs, kinases, phosphatases, proteases, HDACs) used recombinant protein and specific substrates (fluorescence mostly, some colorimetric and radioactive) and inhibitors, followed by a biochemical separation of substrate and product. All assays for the biochemical HTS were initially run in duplicate at a single concentration (10 uM for CYP450 assays and 25 uM for all others). […] Each assay was run with positive and negative controls, and concurrent controls on every plate. The follow-up (secondary) screen tested active chemical-pairs in concentration series, as well as a few additional assays not tested in the primary screen, some selected negative inactives, and several cases re-run in the concentration series for confirmatory purposes.
# [4] = target: human Sirtuin 2 (SIRT2), SIRT2 (gene 22933) (UniProt Q8IXJ6); assay: NVS_ENZ_hSIRT2: NovaScreen (NVS) Enzymatic Assay for human Sirtuin 2 (SIRT2) (AID 2283217)
# Procedure, shortened: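 Single-point duplicate screen at 25 uM, then concentration-response (max 50 uM) for chemicals passing threshold. Enzyme activity of recombinant human SIRT2 measured after 1 hr by fluorescence with mobility-shift separation of product; DMSO baseline.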
# [5] = target: human Protein Tyrosine Phosphatase Receptor Type B (PTPRB), PTPRB (gene 5787) (UniProt P23467); assay: NVS_ENZ_hPTPRB: NovaScreen (NVS) Enzymatic Assay for human Protein Tyrosine Phosphatase Receptor Type B (PTPRB) (AID 2283211)
# Procedure, shortened: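 Recombinant human PTPRB with a fluorescent substrate, product separated by electrophoretic mobility shift; read 1 h after dosing. Primary screen in duplicate at 25 uM; actives then retested in concentration series; loss of signal versus DMSO.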
# [6] = target: human Raf-1 Proto-Oncogene, serine/threonine Kinase (RAF1), RAF1 (gene 5894) (UniProt P04049); assay: NVS_ENZ_hRAF1: NovaScreen (NVS) Enzymatic Assay for human Raf-1 Proto-Oncogene, serine/threonine Kinase (RAF1) (AID 2283216)
# Procedure, shortened: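 Single-point screening at 25 uM (duplicate), followed by singleton concentration-response to 50 uM maximum for chemicals exceeding threshold. Enzyme activity from fluorescent substrate-product mobility-shift separation after 1 h, relative to DMSO.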
# [7] = target: human Protein Tyrosine Phosphatase Non-receptor Type 6 (PTPN6), PTPN6 (gene 5777) (UniProt P29350); assay: NVS_ENZ_hPTPN6: NovaScreen (NVS) Enzymatic Assay for human Protein Tyrosine Phosphatase Non-receptor Type 6 (PTPN6) (AID 2283210)
# Procedure, shortened: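 Recombinant human PTPN6 from SF9 cells, enzyme activity followed by fluorescence after mobility-shift separation of substrate and product at 1.33 h. Chemicals first tested at a single 25 uM in duplicate, then confirmed across concentration series; loss of signal relative to DMSO.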
# [8] = target: human Protein Tyrosine Phosphatase Receptor Type C (PTPRC), PTPRC (gene 5788) (UniProt P08575); assay: NVS_ENZ_hPTPRC: NovaScreen (NVS) Enzymatic Assay for human Protein Tyrosine Phosphatase Receptor Type C (PTPRC) (AID 2283212)
# Protocol: NVS_ENZ_hPTPRC is a biochemical, single-readout assay that uses extracted gene-proteins from yeast cells in a cell-free assay. Measurements were taken 1 hour after chemical dosing in a 96-well plate.NVS_ENZ_hPTPRC is one of one assay component(s) measured or calculated from the NVS_ENZ_hPTPRC assay. It is designed to make measurements of enzyme activity, a form of enzyme reporter, as detected with absorbance signals by Colorimetric technology.Data from the assay component NVS_ENZ_hPTPRC was analyzed into 1 assay endpoint. This assay endpoint, NVS_ENZ_hPTPRC, was analyzed in the positive analysis fitting direction relative to DMSO as the negative control and baseline of activity. […] Furthermore, this assay endpoint can be referred to as a primary readout, because this assay has produced multiple assay endpoints where this one serves a enzymatic activity function. […]
# Binding assays used specific radioligands (tritiated, iodinated) with non-radioactive competitive displacement ligands in agonist or antagonist protocols (as indicated) and various reference compounds and inhibitors to titrate specific binding to receptors and transporters. Most enzyme assays (CYPs, kinases, phosphatases, proteases, HDACs) used recombinant protein and specific substrates (fluorescence mostly, some colorimetric and radioactive) and inhibitors, followed by a biochemical separation of substrate and product. […]
# [9] = target: human Protein Tyrosine Phosphatase Receptor Type F (PTPRF), PTPRF (gene 5792) (UniProt P10586); assay: NVS_ENZ_hPTPRF: NovaScreen (NVS) Enzymatic Assay for human Protein Tyrosine Phosphatase Receptor Type F (PTPRF) (AID 2283213)
# Procedure, shortened: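 Cell-free fluorescence enzyme assay with recombinant protein and substrate; product separated by electrophoretic mobility shift. Read 1 h after dosing, single 25 uM duplicate screen, then concentration-response up to 50 uM; loss of signal vs DMSO.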
# [10] = target: human Rho Associated Coiled-coil Containing Protein Kinase 1 (ROCK1), ROCK1 (gene 6093) (UniProt Q13464); assay: NVS_ENZ_hROCK1: NovaScreen (NVS) Enzymatic Assay for human Rho Associated Coiled-coil Containing Protein Kinase 1 (ROCK1) (AID 2283214)
# Protocol: NVS_ENZ_hROCK1 is a biochemical, single-readout assay that uses extracted gene-proteins in a cell-free assay. Measurements were taken 1 hour after chemical dosing in a 384-well plate.NVS_ENZ_hROCK1 is one of one assay component(s) measured or calculated from the NVS_ENZ_hROCK1 assay. It is designed to make measurements of enzyme activity, a form of enzyme reporter, as detected with fluorescence intensity signals by Fluorescence and electrophoretic mobility shift technology.Data from the assay component NVS_ENZ_hROCK1 was analyzed into 1 assay endpoint. This assay endpoint, NVS_ENZ_hROCK1, was analyzed in the positive analysis fitting direction relative to DMSO as the negative control and baseline of activity. Using a type of enzyme reporter, loss-of-signal activity can be used to understand changes in the enzymatic activity as they relate to the gene ROCK1. Furthermore, this assay endpoint can be referred to as a primary readout, because this assay has produced multiple assay endpoints where this one serves a enzymatic activity function. To generalize the intended target to other relatable targets, this assay endpoint is annotated to the kinase intended target family, where the subfamily is serine/threonine kinase. […]
# human Protein Tyrosine Phosphatase Non-receptor Type 9 (PTPN9), PTPN9 (gene 5780), sequence (P43378 whole entry, looked up): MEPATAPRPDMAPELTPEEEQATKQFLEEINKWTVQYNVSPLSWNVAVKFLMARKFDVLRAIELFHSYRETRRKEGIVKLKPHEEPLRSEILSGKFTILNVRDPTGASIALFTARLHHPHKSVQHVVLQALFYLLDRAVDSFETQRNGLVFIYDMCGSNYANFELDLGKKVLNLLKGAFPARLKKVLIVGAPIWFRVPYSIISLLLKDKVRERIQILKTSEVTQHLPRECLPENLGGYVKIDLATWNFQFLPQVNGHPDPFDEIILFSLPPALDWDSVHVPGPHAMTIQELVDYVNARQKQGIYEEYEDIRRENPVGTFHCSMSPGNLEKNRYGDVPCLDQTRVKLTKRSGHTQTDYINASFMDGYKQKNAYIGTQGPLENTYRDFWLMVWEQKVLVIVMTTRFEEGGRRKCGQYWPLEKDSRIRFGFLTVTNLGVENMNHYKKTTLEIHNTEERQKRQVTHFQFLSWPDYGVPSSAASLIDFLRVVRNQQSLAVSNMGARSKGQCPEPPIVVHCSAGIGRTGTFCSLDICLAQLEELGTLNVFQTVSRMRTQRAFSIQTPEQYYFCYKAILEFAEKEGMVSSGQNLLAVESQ
# human Protein Tyrosine Phosphatase Non-receptor Type 6 (PTPN6), PTPN6 (gene 5777), sequence (P29350 whole entry, looked up): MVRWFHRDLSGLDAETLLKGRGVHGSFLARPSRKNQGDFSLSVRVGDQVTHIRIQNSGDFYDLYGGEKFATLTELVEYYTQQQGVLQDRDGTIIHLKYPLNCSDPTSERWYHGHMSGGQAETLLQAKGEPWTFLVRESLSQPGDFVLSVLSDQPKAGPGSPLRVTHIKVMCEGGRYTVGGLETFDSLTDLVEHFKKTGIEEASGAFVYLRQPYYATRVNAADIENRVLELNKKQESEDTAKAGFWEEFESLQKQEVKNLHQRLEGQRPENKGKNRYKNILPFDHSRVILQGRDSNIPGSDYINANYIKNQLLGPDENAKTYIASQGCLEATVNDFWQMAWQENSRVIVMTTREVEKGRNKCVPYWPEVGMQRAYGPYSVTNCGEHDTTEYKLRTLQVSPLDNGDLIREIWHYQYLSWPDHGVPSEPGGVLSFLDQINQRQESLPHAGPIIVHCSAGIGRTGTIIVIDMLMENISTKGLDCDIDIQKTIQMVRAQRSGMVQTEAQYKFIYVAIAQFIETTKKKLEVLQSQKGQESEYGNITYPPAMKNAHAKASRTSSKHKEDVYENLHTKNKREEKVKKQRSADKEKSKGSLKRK
# human Raf-1 Proto-Oncogene, serine/threonine Kinase (RAF1), RAF1 (gene 5894), sequence (P04049 whole entry, looked up): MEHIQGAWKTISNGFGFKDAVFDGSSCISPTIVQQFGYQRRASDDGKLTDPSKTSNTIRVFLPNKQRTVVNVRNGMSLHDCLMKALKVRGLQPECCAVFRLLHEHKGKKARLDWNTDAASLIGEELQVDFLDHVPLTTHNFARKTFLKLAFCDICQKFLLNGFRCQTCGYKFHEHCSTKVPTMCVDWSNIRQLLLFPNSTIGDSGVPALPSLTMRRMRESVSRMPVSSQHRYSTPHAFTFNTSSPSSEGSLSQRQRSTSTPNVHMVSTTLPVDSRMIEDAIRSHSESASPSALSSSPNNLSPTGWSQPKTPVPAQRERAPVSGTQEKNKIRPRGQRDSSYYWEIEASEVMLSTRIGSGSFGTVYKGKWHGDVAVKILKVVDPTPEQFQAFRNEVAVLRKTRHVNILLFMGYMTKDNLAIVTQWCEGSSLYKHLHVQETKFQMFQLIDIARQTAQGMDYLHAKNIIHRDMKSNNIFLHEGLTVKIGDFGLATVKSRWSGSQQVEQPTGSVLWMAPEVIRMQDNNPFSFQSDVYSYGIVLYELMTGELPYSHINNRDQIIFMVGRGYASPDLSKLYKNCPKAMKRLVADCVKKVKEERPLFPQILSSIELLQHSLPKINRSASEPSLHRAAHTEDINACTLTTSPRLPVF
# human Sirtuin 2 (SIRT2), SIRT2 (gene 22933), sequence (Q8IXJ6 whole entry, looked up): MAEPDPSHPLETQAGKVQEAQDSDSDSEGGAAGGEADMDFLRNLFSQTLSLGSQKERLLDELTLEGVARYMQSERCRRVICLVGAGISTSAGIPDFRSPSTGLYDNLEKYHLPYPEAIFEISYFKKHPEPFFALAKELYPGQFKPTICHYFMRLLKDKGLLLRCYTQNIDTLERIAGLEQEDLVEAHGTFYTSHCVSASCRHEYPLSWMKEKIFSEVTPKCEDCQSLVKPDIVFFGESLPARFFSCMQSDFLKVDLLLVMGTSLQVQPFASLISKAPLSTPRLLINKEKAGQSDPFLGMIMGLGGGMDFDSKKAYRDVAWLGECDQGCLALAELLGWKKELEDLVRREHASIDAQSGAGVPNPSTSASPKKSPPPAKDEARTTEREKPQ
# human Protein Tyrosine Phosphatase Receptor Type C (PTPRC), PTPRC (gene 5788), sequence (P08575 whole entry, looked up): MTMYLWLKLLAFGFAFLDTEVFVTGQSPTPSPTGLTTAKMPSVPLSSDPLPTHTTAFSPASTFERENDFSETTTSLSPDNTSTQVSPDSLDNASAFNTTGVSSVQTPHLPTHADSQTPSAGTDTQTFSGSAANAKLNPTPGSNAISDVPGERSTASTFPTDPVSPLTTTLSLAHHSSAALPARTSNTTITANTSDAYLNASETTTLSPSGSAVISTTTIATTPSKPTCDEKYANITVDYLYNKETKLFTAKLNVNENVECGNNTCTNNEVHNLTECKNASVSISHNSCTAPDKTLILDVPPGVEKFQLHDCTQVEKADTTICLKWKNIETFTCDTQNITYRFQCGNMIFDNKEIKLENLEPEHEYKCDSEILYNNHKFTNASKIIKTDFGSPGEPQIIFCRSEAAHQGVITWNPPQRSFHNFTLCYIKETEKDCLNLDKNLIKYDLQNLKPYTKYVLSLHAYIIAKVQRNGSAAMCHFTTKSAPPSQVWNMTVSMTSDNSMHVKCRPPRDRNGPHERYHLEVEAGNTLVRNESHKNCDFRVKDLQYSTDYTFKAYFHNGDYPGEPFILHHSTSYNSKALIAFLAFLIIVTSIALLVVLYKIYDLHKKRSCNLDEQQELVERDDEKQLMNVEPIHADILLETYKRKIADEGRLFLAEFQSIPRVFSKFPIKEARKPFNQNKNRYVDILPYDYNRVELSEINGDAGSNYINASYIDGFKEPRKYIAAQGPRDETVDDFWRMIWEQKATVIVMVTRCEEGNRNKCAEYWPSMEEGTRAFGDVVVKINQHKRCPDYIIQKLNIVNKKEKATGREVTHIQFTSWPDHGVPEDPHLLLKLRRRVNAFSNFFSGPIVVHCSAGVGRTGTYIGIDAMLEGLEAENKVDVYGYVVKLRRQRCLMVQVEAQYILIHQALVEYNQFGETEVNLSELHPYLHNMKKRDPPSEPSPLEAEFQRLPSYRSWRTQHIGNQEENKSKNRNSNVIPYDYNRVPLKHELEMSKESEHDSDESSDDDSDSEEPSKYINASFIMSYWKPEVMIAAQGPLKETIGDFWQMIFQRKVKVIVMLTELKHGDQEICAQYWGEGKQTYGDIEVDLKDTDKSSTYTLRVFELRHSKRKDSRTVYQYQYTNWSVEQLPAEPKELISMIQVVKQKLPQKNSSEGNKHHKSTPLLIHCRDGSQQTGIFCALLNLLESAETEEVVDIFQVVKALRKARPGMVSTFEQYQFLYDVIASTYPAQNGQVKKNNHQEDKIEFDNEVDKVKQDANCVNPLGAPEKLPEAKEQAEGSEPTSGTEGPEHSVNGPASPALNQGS
# human Protein Tyrosine Phosphatase Receptor Type M (PTPRM), PTPRM (gene 5797), sequence (P28827 whole entry, looked up): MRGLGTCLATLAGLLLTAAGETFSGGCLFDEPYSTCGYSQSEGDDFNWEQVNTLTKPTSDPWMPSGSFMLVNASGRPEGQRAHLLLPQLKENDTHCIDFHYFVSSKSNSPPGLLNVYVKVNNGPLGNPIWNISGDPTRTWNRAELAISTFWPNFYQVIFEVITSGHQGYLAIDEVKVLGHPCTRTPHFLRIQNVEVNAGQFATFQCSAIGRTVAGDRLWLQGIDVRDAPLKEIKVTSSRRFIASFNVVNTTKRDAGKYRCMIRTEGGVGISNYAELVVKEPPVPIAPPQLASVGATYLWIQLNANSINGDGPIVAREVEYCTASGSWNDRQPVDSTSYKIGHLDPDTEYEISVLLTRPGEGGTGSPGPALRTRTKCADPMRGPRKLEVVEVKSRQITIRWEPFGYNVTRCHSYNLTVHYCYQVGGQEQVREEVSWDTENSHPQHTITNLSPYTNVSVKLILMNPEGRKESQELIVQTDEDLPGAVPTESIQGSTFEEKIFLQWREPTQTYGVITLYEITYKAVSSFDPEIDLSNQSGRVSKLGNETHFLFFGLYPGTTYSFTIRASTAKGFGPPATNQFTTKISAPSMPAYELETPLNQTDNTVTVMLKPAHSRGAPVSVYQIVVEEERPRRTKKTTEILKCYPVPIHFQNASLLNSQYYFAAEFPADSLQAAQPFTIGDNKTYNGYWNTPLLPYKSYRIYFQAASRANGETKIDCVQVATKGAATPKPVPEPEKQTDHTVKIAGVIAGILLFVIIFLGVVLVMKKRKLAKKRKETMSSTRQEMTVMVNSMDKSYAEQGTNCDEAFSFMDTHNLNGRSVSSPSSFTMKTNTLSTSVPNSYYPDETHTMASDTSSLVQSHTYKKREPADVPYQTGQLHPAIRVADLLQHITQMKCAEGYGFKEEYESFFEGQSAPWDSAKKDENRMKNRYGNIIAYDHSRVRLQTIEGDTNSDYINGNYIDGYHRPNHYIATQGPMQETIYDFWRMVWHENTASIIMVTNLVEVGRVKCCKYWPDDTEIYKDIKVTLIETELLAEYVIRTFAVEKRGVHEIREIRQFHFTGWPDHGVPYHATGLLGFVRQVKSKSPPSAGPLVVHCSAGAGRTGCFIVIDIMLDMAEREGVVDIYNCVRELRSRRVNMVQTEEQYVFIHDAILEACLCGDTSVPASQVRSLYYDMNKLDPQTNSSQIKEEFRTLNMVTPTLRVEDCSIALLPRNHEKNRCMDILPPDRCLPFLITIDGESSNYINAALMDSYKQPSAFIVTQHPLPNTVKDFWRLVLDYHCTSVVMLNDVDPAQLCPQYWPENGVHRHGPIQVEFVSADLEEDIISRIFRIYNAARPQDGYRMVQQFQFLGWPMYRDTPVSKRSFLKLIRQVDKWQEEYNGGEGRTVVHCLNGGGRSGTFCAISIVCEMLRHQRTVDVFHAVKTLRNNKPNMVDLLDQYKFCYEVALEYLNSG
compound,measurement,setting,value
COC(=O)c1ccccc1S(=O)(=O)NC(=O)N(C)c1nc(C)nc(OC)n1,outcome,[1],inactive
same,outcome,[2],inactive
Cc1cc(C)nc(NC(=O)NS(=O)(=O)c2ccccc2C(=O)OC2COC2)n1,AC50,[1],4.96 µM (active)
same,AC50,[2],36.7 µM (active)
same,outcome,[3],inactive
CCCN(CCOc1c(Cl)cc(Cl)cc1Cl)C(=O)n1ccnc1,AC50,[4],10.8 µM (active)
Oc1cc(Cl)ccc1Oc1ccc(Cl)cc1Cl,outcome,[5],inactive
Oc1ccc(Cl)cc1Cc1ccccc1,outcome,[6],inactive
same,AC50,[4],3.4 µM (active) and 9.3 µM (active)
O=S(=O)(O)C(F)(F)C(F)(F)C(F)(F)C(F)(F)C(F)(F)C(F)(F)C(F)(F)C(F)(F)F,AC50,[7],34.8 µM (active)
same,AC50,[5],18.7 µM (active) and 37.6 µM (active)
same,AC50,[8],17.1 µM (active) and 15.2 µM (active)
same,outcome,[8],inactive
same,AC50,[9],14.8 µM (active) and 13.1 µM (active)
same,AC50,[10],39 µM (active)
same,AC50,[3],23.6 µM (active) and 43 µM (active)
same,AC50,[6],33.2 µM (active) and 24.5 µM (active)
same,AC50,[4],6.66 µM (active)
CCOc1nc(NC)nc(NC(=O)NS(=O)(=O)c2ccccc2C(=O)OC)n1,outcome,[6],inactive
O=C1c2ccccc2C(=O)N1SC(Cl)(Cl)Cl,outcome,[1],inactive
CCS(=O)(=O)c1cccnc1S(=O)(=O)NC(=O)Nc1nc(OC)cc(OC)n1,outcome,[9],inactive
same,outcome,[3],inactive
same,outcome,[6],inactive
CN1CSC(=S)N(C)C1,outcome,[1],inactive
same,outcome,[2],inactive
same,AC50,[9],10.1 µM (active)
same,AC50,[3],25 µM (active)
CC(C)(C)C(O)C(Oc1ccc(Cl)cc1)n1cncn1 (configuration not stated),outcome,[2],inactive
same,outcome,[7],inactive
CNC(=O)/C=C(\C)OP(=O)(OC)OC,outcome,[6],inactive
CCC(C)Nc1c([N+](=O)[O-])cc(C(C)(C)C)cc1[N+](=O)[O-] (configuration not stated),outcome,[6],inactive
O=C(O)C(F)(F)C(F)(F)C(F)(F)C(F)(F)C(F)(F)C(F)(F)C(F)(F)F,outcome,[5],inactive
same,outcome,[3],inactive
CCC(C)(C)C(=O)OC1=C(c2ccc(Cl)cc2Cl)C(=O)OC12CCCCC2,outcome,[3],inactive
same,AC50,[4],18.9 µM (active)
CC[C@H](C)[C@H]1O[C@]2(C=C[C@@H]1C)C[C@@H]1C[C@@H](C/C=C(\C)[C@@H](O[C@H]3C[C@H](OC)[C@@H](O[C@H]4C[C@H](OC)[C@@H](O)[C@H](C)O4)[C@H](C)O3)[C@@H](C)/C=C/C=C3\CO[C@@H]4[C@H](O)C(C)=C[C@@H](C(=O)O1)[C@]34O)O2 (tested in a mixture with another compound),AC50,[3],45.3 µM (active)
CNC(=O)CSP(=S)(OC)OC,outcome,[7],inactive
same,outcome,[5],inactive
same,outcome,[9],inactive
N#Cc1c(Cl)c(Cl)c(Cl)c(C#N)c1Cl,outcome,[3],inactive
COC(=O)c1ccccc1S(=O)(=O)NC(=O)Nc1nc(C)nc(OC)n1,outcome,[5],inactive
O=[N+]([O-])c1c(Cl)c(Cl)c(Cl)c(Cl)c1Cl,outcome,[9],inactive
